In the library only some 7.4% were active in any assay of this set; here they are far more common.
NPC1 promoter act: qHTS Assay for NPC1 Promoter Activators. Huh7 NPC1 promoter luciferase reporter, 24 h. Potency, µM (doses to about 9.22 µM), inactives show at the top dose activation, most hits filed as activators. actives 2.4% (n = 320,000); further: % of control where 0% means no effect; nearly all actives have a fitted effect of over 60% in size
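Luciferase expression driven by the NPC1 promoter was measured in stably transfected Huh7 cells after a 24 h compound incubation, using a luciferase reagent and a luminescence read.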
Rab9 prom act: qHTS Assay for Rab9 Promoter Activators; Huh7 Rab9 promoter-luciferase reporter, luminescence, 24 h; actives 2.8% (n = 320,000); Potency, µM (doses to about 9.22 µM), without a hit: at the top dose activation, negative = inhibition, usual class: activators; further: % of control where 0% means no effect; nearly all actives have a fitted effect of over 60% in size
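Luciferase signal after 10 min detection reagent at ambient indicates Rab9 promoter upregulation; stably transfected Huh7 cells were treated 24 h with compound in DMSO at 37 °C, 5% CO2.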
FLuc counter: qHTS profiling assay for firefly luciferase inhibitor/activator using purifed enzyme and Km concentrations of substrates (counterscreen for miR-21 project); Luciferin 4-monooxygenase (Photinus pyralis), P08659; purified FLuc, Km substrates, luminescence inhibition; Potency, µM (top dose mostly 57.5 µM), inactives show at the top dose activity change, negative = inhibition, usual class: inhibitors; actives 6.9% (n = 360,000);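 further: plate controls were vehicle for no effect and reference inhibitor for full effect; nearly all actives have a fitted effect of over 55% in size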
Target sequence (P08659 whole entry, looked up): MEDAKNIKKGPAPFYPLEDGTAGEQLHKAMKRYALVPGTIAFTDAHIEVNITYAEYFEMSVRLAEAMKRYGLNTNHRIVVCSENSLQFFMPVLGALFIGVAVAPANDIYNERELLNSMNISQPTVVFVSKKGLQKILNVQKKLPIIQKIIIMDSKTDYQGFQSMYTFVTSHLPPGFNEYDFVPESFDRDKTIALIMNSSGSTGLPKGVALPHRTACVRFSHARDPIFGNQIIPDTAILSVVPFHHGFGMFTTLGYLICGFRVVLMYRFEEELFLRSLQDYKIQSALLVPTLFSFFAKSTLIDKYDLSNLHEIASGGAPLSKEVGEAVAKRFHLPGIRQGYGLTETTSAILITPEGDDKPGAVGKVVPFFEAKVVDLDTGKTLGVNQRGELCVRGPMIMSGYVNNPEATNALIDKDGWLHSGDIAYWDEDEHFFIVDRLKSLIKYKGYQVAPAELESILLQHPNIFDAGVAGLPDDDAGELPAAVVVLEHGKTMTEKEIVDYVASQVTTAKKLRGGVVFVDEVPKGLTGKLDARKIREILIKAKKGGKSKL
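Purified P. pyralis luciferase, 10 nM final, with Km-level 10 uM D-luciferin and 10 uM ATP in 50 mM Tris acetate pH 7.5, 10 mM Mg acetate, 0.01% Tween-20, 0.05% BSA; 6-point qHTS titration about 60 µM downward; luminescence read.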
ELG1 genotox: qHTS screen for small molecules that induce genotoxicity in human embryonic kidney (HEK293T) cells expressing luciferase-tagged ELG1; HEK293T ELG1-luciferase reporter, luminescence, 16 h; AID 504466, 2011; actives 1.3% (n = 330,000); Potency, µM (titrated, usually from 46 µM), for inactives: at the highest dose activity change, positive = activation, hits mostly activators; further: % of control where 0% means no effect; nearly all actives have a fitted effect of over 60% in size
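HEK293T cells expressing luciferase-tagged ELG1 were exposed to compound or DMSO vehicle for 16 hr at 37 °C and 5% CO2. Luciferase activity was then measured with ONE-Glo after 30 min at room temperature.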
p53 reactivator: qHTS assay for re-activators of p53 using a Luc reporter; H1299 p53-A138V BP100-luciferase reporter, luminescence, 24 h; Potency, µM (titrated, usually from 92.2 µM), inactives show top-dose activity change, positive = activation, most hits filed as activators; actives 0.063% (n = 320,000); AID 504706, 2011; further: % of control where 0% means no effect; nearly all actives have a fitted effect of over 45% in size
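H1299 (p53-null), stable ts p53-A138V + BP100-Luc; 1000 cells/well, Opti-MEM/10% FBS; cpd 4 pt, 1:5; 24 h, 37 deg C, 5% CO2; detection reagent 10 min RT; luminescence.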
SMN2 splice enh: qHTS Assay for Enhancers of SMN2 Splice Variant Expression | HEK293 SMN2-luciferase splicing reporter, luminescence, 30-36 h | Potency, µM (highest dose often 46.1 µM), without a hit: at the top dose activity change, positive = activation, actives largely listed as activators | actives 2.8% (n = 210,000) | AID 1458, 2008; further: % of control where 0% means no effect; nearly all actives have a fitted effect of over 55% in size
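HEK293 cells carry an SMN2 minigene-luciferase reporter in which exon 7 inclusion puts luciferase in frame. Cells were seeded at 2000 cells/well, attached for 10-12 hours, then exposed to compounds for 30-36 hours at 37C before ONE-Glo luminescence.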
Active calls of the source: *; ? = inconclusive; . = no result shown; [ ] = remark or other dose. The call rests on the fitted dose curve; in most records, active means well fitted curve in the direction sought with a large enough effect; inconclusive means small, poorly fitted or top-dose-only effect, or another doubt; inactive means no such curve, though single readings can be large; an effect the other way counts as inactive or inconclusive. Potency means the concentration at half of the fitted maximal effect.

SMILES	NPC1 promoter act	Rab9 prom act	FLuc counter	ELG1 genotox	p53 reactivator	SMN2 splice enh
COc1cc(/C=C(\C#N)c2nc3c(s2)CCCC3)ccc1O	?	?	6µM*	11µM*	?	22µM*
C[C@@H]1C[C@H]2[C@H]3C[C@@H](F)C4=CC(=O)C=C[C@]4(C)[C@@]3(Cl)[C@@H](O)C[C@@]2(C)[C@@H]1C(=O)COC(=O)C(C)(C)C	.	.	.	.	.	-6%[20.6 µM]
CN1N=C2c3ccccc3CCC2C1c1ccc(Cl)cc1 (centres undefined)	?	?	11µM*	?	?	.
COC(=O)c1sccc1NC(=O)Nc1ccc(OC)cc1	18%	20%	1.7µM*	?	?	.
CCN(CC)CCOc1c(Br)ccc2c1sc1nc3n(c(=O)c12)CCC3	-1%	-3%	-2%	?	8%	-29%
CN(C)c1ccc(C2C=C(c3ccccc3)Nc3nnnn32)cc1 (centres undefined)	.	.	-7%	.	.	-13%
Cc1nc2c(-c3ccccc3)cnn2c(N)c1-c1ccccc1	?	16%	0.21µM*	?	20%	.
Cc1ccc(-c2nc3ccc([N+](=O)[O-])cc3[nH]2)cc1	1.6µM*	1.6µM*	0.85µM*	?	3%	1.3µM*
Clc1ccc(/C=N/Nc2nc(Cl)nc3ccccc23)cc1	3%	15%	13µM*	?	22%	29%
O=C(Nc1ccc(C(F)(F)F)cc1)C1(c2cccs2)CCOCC1	.	.	2%	.	.	.
O=C(Nc1ccc(Cl)cc1)c1ccc2c(c1)OCO2	0.4µM*	?	1.3µM*	?	?	4.5µM*
CCN(CC)C(=O)Oc1ccc2ccccc2c1Br	?	?	19µM*	8%	29%	?
Cc1csc(Nc2ccc(Cl)cc2)n1	?	?	12µM*	?	7%	?
COc1ccc(OC)c(NC(=O)Cn2cnc3onc(-c4ccc(Cl)cc4)c3c2=O)c1	.	.	-9%	.	.	11%
COc1ccc(NC(=O)c2c(C(=O)Nc3ccccc3)sc3nc(C)cc(=O)n23)cc1	.	.	3%	.	.	-1%
O=C(Nc1cccc(-c2cn3ccccc3n2)c1)c1cc2ccccc2oc1=O	?	?	1.5µM*	17%	?	?
COc1ccccc1NC(=O)c1ccc2c(Cl)c3c(nc2c1)CCCC3	.	.	7.6µM*	.	.	1%
O=C(/C=C\Nc1ccc(Cl)cn1)c1ccc(Br)cc1	2µM*	2.5µM*	?	?	19%	11µM*
CCCCc1nc2cc(C(=O)N3CCC(OC)CC3)ccc2o1	1%	?	?	13%	12%	.
Cc1c(CCC(=O)N[C@@H](C)C(=O)O)c(=O)oc2cc3oc4c(c3cc12)CCCC4	-3%	-6%	11µM*	5%	-11%	.
O=C(CNC(=O)c1ccc(Cl)cc1Cl)OCc1nc2ccccc2s1	0%	10%	?	-8%	17%	8%
Cc1cc(C)cc(NS(=O)(=O)c2ccc3c(c2)OCC(C(=O)N2CCCC2)O3)c1 (centres undefined)	.	.	-16%	.	.	.
COc1ccc(OCc2nnc(SCC(=O)Nc3cccc(Cl)c3)o2)cc1	-2%	0%	19µM*	0%	0%	.
Cc1oc(-c2ccccc2Cl)nc1CS(=O)(=O)CC(=O)NC(C)CCc1ccccc1 (centres undefined)	.	.	-18%	.	.	-44%
COc1cc(OC)c(NC(=O)c2ccc3c(Cl)c4c(nc3c2)CCCC4)cc1Cl	.	.	-1%	.	.	-4%
